Cycloheximide cs = counter-screen for Shiga toxin inhibitors: cycloheximide protein synthesis inhibition; 300,000 compounds, 12% hits; cell reporter, cycloheximide protein synthesis inhibition counterscreen; max response, %; AID 2314; in the data active means max response mostly above about 13%, no sharp cut-off; inactive means mostly below about 14%; further: read at 38.3 µM for the half of the compounds with a filed dose; 0% is about no effect
Shiga inhibitor = inhibitors of Shiga toxin in Vero cells; Vero cells, Shiga toxin protein synthesis inhibition reporter; inhibition, % at 38.7 µM; 290,000 compounds, 9.2% hits; in the data active means inhibition mostly above about 28%, no sharp cut-off; inactive means mostly below about 43%; further: 0% is about no effect
TbPYK inhibitor = T. brucei pyruvate kinase inhibition | 410,000 compounds, 0.12% hits | TbPYK enzyme, Kinase-Glo Plus ATP luminescence, 45 min | Q57TT1 | Potency, µM (highest dose often 76.8 µM), inactives show at the highest dose activity, negative = inhibition, usual class: inhibitors | AID 624173; further: potency means the concentration at half of the fitted maximal effect; on the % scale 0 is the no-effect control and ±100 the full control effect; nearly all actives have a fitted effect of over 50% in size
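Luminescent Kinase-Glo Plus end-point after 45 min room-temperature reaction of T. brucei pyruvate kinase started with 130 uM ADP (final). Buffer TEA 50 mM pH 7.2 with KCl, MgCl2, BSA, Tween-20; titration-based qHTS with fitted concentration-effect curves.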
Giardia FBPA inh = blocks Giardia fructose-bisphosphate aldolase activity | A8B2U2 | purified Giardia FBPA | Potency, µM (highest dose often 59.6 µM), for the others: at the highest dose activity, negative = inhibition, actives largely listed as inhibitors | 290,000 compounds, 0.71% hits | AID 2451; further: potency means the concentration at half of the fitted maximal effect; on the % scale 0 is the no-effect control and ±100 the full control effect; nearly all actives have a fitted effect of over 55% in size
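40 nM FBPA preincubated 10 min at RT with compound (up to 57.5 uM final), then substrate plus GAPDH/TPI/NAD/arsenate coupling and diaphorase/resazurin added. Fluorescence read after 20 min at RT, 525/598 nm.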
LmPK inhibitor = LmPK (Leishmania mexicana) enzyme inhibition. Potency, µM (series often up to 57.5 µM), for the others: at the top dose activity change, negative = inhibition, hits mostly inhibitors. 290,000 compounds, 0.37% hits. purified LmPK, Kinase-Glo ATP luminescence, 1 h; further: potency means the concentration at half of the fitted maximal effect; on the % scale 0 is the no-effect control and ±100 the full control effect
Target sequence (Q27686 whole entry, looked up): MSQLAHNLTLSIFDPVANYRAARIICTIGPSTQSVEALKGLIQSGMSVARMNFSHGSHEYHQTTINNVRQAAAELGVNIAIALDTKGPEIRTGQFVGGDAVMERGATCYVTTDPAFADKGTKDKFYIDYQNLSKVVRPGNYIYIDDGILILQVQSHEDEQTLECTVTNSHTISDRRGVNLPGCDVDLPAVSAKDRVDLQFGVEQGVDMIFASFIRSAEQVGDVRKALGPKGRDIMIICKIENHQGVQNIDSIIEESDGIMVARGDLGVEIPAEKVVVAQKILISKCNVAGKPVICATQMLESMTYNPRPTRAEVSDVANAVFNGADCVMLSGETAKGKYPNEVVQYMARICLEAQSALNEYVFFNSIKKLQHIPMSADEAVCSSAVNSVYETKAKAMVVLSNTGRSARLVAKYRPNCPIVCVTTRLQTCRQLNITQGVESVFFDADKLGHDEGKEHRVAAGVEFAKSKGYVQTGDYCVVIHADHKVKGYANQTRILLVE
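qHTS format; LmPK 0.1 nM; substrates PEP 0.5 mM and ADP 0.1 mM. One-hour room-temperature incubation, then coupled luciferase luminescence; 0.5 nM enzyme wells mark activation.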
Sm TGR block = inhibitors of Schistosoma mansoni thioredoxin glutathione reductase; purified TGR, DTNB reduction, TNB absorbance 405 nm; Potency, µM (titrated, usually from 114 µM), inactives show at the highest dose activity change, negative = inhibition, actives largely listed as inhibitors; 360,000 compounds, 3% hits; AID 485364; further: potency means the concentration at half of the fitted maximal effect; on the % scale 0 is the no-effect control and ±100 the full control effect; nearly all actives have a fitted effect of over 60% in size
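TGR 20 nM + NADPH 100 uM (dispensed conc.), cpd preinc 15 min RT; start with NADPH (500 uM addition) then DTNB (15 mM addition). Kinetic TNB absorbance, 405 nm filter. Four-parameter Hill fit across titration.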
Starred values were filed as active, the others as inactive; ? = inconclusive; . = not tested or not shown. Shown is part of a subset that was picked to be rich in hits. Unless noted, the call rests on the fitted dose curve; in most records, active means well fitted curve in the direction sought with a large enough effect; inconclusive means small, poorly fitted or top-dose-only effect, or another doubt; inactive means no such curve, though single readings can be large; an effect the other way counts as inactive or inconclusive.

SMILES	Cycloheximide cs	Shiga inhibitor	TbPYK inhibitor	Giardia FBPA inh	LmPK inhibitor	Sm TGR block
CCc1ccc(/C=C2\Oc3ccc(C(=O)OC)cc3C2=O)cc1	-1.0	-12.9	2.5%	1.9%	0.8%	-15.3%
CC(=O)Nc1c(C(=O)O)oc2ccccc12	23.5*	40.5	-13.4%	12.0%	-0.3%	0.0%
O=C(CN1C(=O)C(c2ccc(F)cc2)=NC12CCCCCC2)Nc1ccc(F)c(Cl)c1	.	.	2.7%	.	.	2.2%
Cc1cc(=O)[nH]c(N/N=C/c2cc(C)n(-c3ccccc3)c2C)n1	33.9*	95.0*	-2.3%	-12.0%	-21.1%	31.6µM*
CCOC(=O)c1cc2c(=O)c3ccccc3oc2nc1C	39.9*	102.8*	-0.9%	4.4%	-4.4%	-4.4%
O=C(CC(c1ccc(F)cc1)c1ccco1)Nc1nccs1 (stereo not drawn)	8.5	-4.4	-0.4%	-7.3%	1.8%	39.8µM*
O=C(NCc1ccccc1)c1ccc2c(c1)sc1nc(-c3ccc(F)cc3)cn12	.	.	2.6%	.	.	4.4%
Cc1nc2ccccc2c(=O)n1-c1ccc(NC(=O)c2ccccc2[N+](=O)[O-])cc1	.	.	-2.1%	.	.	2.1%
COc1cccc(-c2ccc(NC(=O)C3CCCN(Cc4cnc(C)n4C)C3)cc2)c1 (stereo not drawn)	3.2	-3.6	2.4%	2.9%	2.1%	2.1%
Cc1sc2nc(-c3ccncc3)[nH]c(=O)c2c1-c1ccccc1	-6.0	-6.3	.	8.1%	4.0%	-16.6%
O=C(/C=C/c1ccccc1)NCCc1ccccc1	45.7*	91.9*	2.4%	-9.2%	6.6%	-27.4%
COc1ccc(C(=O)Nc2ccccc2C(=O)NC(Cc2ccc(O)cc2)C(=O)NNC(=O)c2ccccc2Cl)cc1 (stereo not drawn)	11.5*	4.5	-4.8%	-5.4%	1.0%	-0.7%
CCOC(=O)CSc1nc(C)cc(C)c1C#N	-1.0	-12.4	?	-4.5%	6.2%	-15.2%
COc1cc2cc(C(=O)NCCc3ccccc3)[nH]c2cc1OC	11.9	25.3	-3.9%	-1.4%	-0.9%	89.1µM*
N#Cc1cc2c(nc1SCc1cccnc1)CCCCC2	16.5	129.6*	-5.9%	3.7%	2.2%	2.3%
CCOc1ccccc1NC(=O)c1nnn(CC(=O)Nc2ccccc2CC)c1N	.	.	-0.6%	.	.	-8.5%
Cc1cccc(-c2nc3scc(CCNC(=O)c4ccccc4Cl)n3n2)c1	.	.	0.5%	.	.	4.7%
COc1ccc2cc(C(=O)NCCc3ccccc3)[nH]c2c1	21.6*	35.2	0.4%	-1.9%	0.8%	-18.2%
COC(=O)CNc1c(-c2ccccc2)nc2ccc(Br)cn12	42.0*	50.0*	-2.4%	-6.2%	-9.4%	-8.8%
CC1(C)S[C@@H]2[C@H](NC(=O)[C@H](N)c3ccccc3)C(=O)N2[C@@H]1C(=O)OCOC(=O)[C@@H]1N2C(=O)C[C@@H]2S(O)(O)C1(C)C	.	.	-5.2%	.	.	.
Cc1ccc(S(=O)(=O)N/N=C\c2ccc([N+](=O)[O-])o2)cc1C	-6.8	-16.2	-10.9%	.	-8.9%	-1.9%
COCCn1c(C)cc(C(=O)CSc2nc3ccccc3s2)c1C	80.1*	19.8	0.4%	-7.3%	-2.6%	-3.1%
CCN(Cc1ccccc1)c1ncnc2c1cnn2-c1ccc(F)cc1	.	.	-0.2%	.	.	10.6%
COc1ccc(OCc2cc(C(=O)NC3CCOC(C)(C)C3)no2)c2ccccc12 (stereo not drawn)	96.2*	102.9*	.	.	-12.1%	-34.9%
C/C(=N/OC(=O)CC(C)C)c1cc(-c2ccc(Cl)cc2)no1	15.2	124.3*	6.7%	3.4%	0.8%	-8.2%
SMILES	Cycloheximide cs	Shiga inhibitor	TbPYK inhibitor	Giardia FBPA inh	LmPK inhibitor	Sm TGR block
COc1ccc(NC(=S)Nc2ccc(OC)cc2OC)c(OC)c1	0.8	-5.9	-10.7%	-9.4%	1.8%	-3.1%
Cc1ccnc(SCC(=O)N2CCc3ccccc3C2)n1	-1.8	2.9	-4.2%	-5.2%	4.7%	31.6µM*
CCOc1ccc(S(=O)(=O)N2CCN(c3cccc(C(F)(F)F)c3)CC2)cc1OCC	.	.	2.9%	.	.	4.7%
Cc1cccn2c(=O)c(C(=O)NCc3cccc(F)c3)cnc12	.	.	1.7%	.	.	0.0%
O=C1N=c2ccccc2=C1c1c(O)n(-c2cccc(F)c2)[nH]c1=O	-4.4	1.7	?	?	-13.8%	22.4µM*
COc1ccc(-n2c(=O)c(C)nc3cnc(N4CCNCC4)nc32)cc1	.	.	12.7%	-12.4%	.	.
O=C(Nc1ccc2oc(-c3ccccc3)nc2c1)C1CCCO1 (stereo not drawn)	45.3*	66.5*	-2.9%	-0.8%	-17.5%	3.4%
CC(C)(C)SCCNC(=O)/C=C/c1ccccc1	46.4*	104.1*	3.4%	0.3%	0.7%	11.9%
Nc1ccc(N)cc1	35.3*	95.4*	8.1%	?	.	.
Nc1c(-c2cccc([N+](=O)[O-])c2)nc2ccccn12	112.5*	81.8*	-0.4%	-24.1%	-20.4%	-0.5%
CCCCc1nc2cc(C(=O)N(C)C3CCOCC3)ccc2o1	67.6*	115.8*	9.2%	15.8%	-6.3%	5.8%
COc1ccc(CCNC(=O)c2ccc3c(c2)CCN3S(=O)(=O)c2ccc(C)cc2)cc1	.	.	3.4%	.	.	-0.9%
CCOC(=O)c1cc2c(=O)n3ccccc3nc2n(Cc2ccco2)c1=NC(=O)c1cccc(C)c1	.	.	-3.1%	.	.	-30.6%
CC(C(=O)Nc1ccc2c(c1)OCO2)N1CCN(C)CC1 (stereo not drawn)	0.4	-14.9	6.6%	?	-12.3%	6.4%
Cc1ccc(NC(=O)c2ccc(Br)o2)cc1S(=O)(=O)N(C)C	24.3*	78.5*	-4.4%	0.2%	-0.7%	?
CN1CCN(S(=O)(=O)c2ccc(NC(=S)NC(=O)c3ccc(Cl)cc3)cc2)CC1	23.2*	52.4	-5.8%	-4.1%	0.1%	22.4µM*
CCOC(=O)c1sc(Nc2nc3cc4c(cc3s2)OCO4)cc1C	43.2*	81.9*	-9.1%	-10.9%	2.4%	-23.5%
O=C(Cc1ccccc1)NNC(=O)c1ccccc1C(=O)O	14.9*	26.9	-16.8%	0.1%	-0.6%	3.4%
CC(=O)Nc1ccccc1C(=O)OCc1ccc(C(=O)c2ccccc2)cc1	24.4*	35.8	-3.8%	.	-5.4%	18.6%
COc1cc(NC(=O)c2ccccc2F)ccc1NC(=O)c1cc2ccccc2o1	-1.4	-4.7	-3.2%	1.1%	0.4%	-7.4%
O=C1Nc2ccccc2C1Cc1ccc(OC(F)(F)F)cc1 (stereo not drawn)	2.6	4.0	-6.6%	6.4%	2.9%	-6.2%
CCSc1nnc(Nc2ccc(C)cc2)s1	38.3*	124.0*	?	.	-1.0%	0.1%
Cc1ccccc1C(=O)Nc1ccc(N2CCCC2)cc1	35.2*	56.8*	?	?	?	-34.7%
NN(CCO)C(=S)Nc1ccc(Cl)cc1	5.6	17.9	-0.3%	-13.0%	1.4%	0.8%
Cc1ccc(N2C(=O)CC(N3CCN(c4ccccn4)CC3)C2=O)cc1 (stereo not drawn)	-3.8	-5.5	-12.6%	2.9%	-1.9%	.

From PubChem
